# Screening results (PubChem BioAssay)
# CHOP inh – inhibitors of CHOP promoter induction, primary screen, cell-based, unfolded protein response, luciferase reporter. CHO-K1 CHOP-promoter luciferase, tunicamycin-induced, 15-18 h. inhibition, % at 10 µM. hit rate 3.8% among 220,000. AID 2732, 2010;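 active means compounds that reduced the stress-induced luciferase reporter signal by more than about 70% of percent inhibition, limit read from the data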;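 further: 0% = tunicamycin plus vehicle and 100% = wells without tunicamycin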
# WT yeast gro inh – growth inhibition of WT strain, primary screen, mitochondrial fusion inhibitor project, WT and mutant strains, chemical genetic | hit rate 2.1% among 190,000 | inhibition, % at 10 µM | mitochondrial fusion phenotypic screen; in the data active means inhibition above about 58%; tested in S. cerevisiae
# Arbovirus anti – antivirals against arbovirus infection, primary screen, cell-based, full library, 10K replicate subset; arbovirus infection cell-based antiviral screen; inhibition, % at 10 µM; hit rate 0.37% among 200,000; in the data active means inhibition above about 30%
# L major viab – Leishmania major promastigote growth inhibition, primary screen. Leishmania major promastigotes, resazurin fluorescence viability. inhibition, % at 10 µM. hit rate 9% among 200,000; in the data active means inhibition above about 50%;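 further: promastigotes grown with compound for 44 hours at 28 °C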
# Starred values were filed as active, the others as inactive; / = no result given. Shown are actives, neighbours in structure and some others; about 12% of the full set was active somewhere.
SMILES,CHOP inh,WT yeast gro inh,Arbovirus anti,L major viab
CSCC(=O)NS(=O)(=O)c1ccc(C)cc1,-6.3,20.8,1.3,-6.7
Cc1cc(=O)[nH]c(SCc2nc3ccc([N+](=O)[O-])cc3[nH]2)n1,22.4,-25.9,9.2,55.3*
FC(F)(F)c1cnc(N2CCC(=NOCc3ccc(Cl)cc3)CC2)c(Cl)c1,8.3,63.2*,-2.2,-10.3
O=C(CN1C(=O)S/C(=C\c2ccccc2)C1=O)NNC(=O)c1ccccc1O,53.0,1.3,-21.8,-2.8
CCc1ccc(C2CC(=O)N(c3cccc(F)c3)C3=C2C(=O)OC3)cc1 (configuration not stated),9.2,-4.5,-2.3,-6.5
CCNC(=O)NC(=O)C(C)OC(=O)CNS(=O)(=O)c1c(Cl)cc(Br)cc1Cl (configuration not stated),1.7,-9.8,5.6,-4.7
N#Cc1ccsc1NC(=O)CN1CCN(Cc2ccccc2)CC1,4.8,-2.4,-0.6,3.0
Cc1cc(NC(=O)NC2CCCN2S(=O)(=O)c2ccc(Cl)cc2)no1 (configuration not stated),30.5,0.2,5.2,1.0
Cc1ccc(NC(=O)CSc2nc(N)c3cc4c(nc3n2)CCCC4)cc1,64.7,6.9,-11.0,93.1*
CC(C)Cc1cc(CN2CCCC(CO)(Cc3cccc(Cl)c3)C2)[nH]n1 (configuration not stated),28.2,8.9,-24.5,68.0*
CCCCNC(=O)/C(C#N)=C/c1cccnc1,-3.8,14.6,4.7,93.3*
NC(=O)c1cc2cc([N+](=O)[O-])ccc2oc1=O,16.1,-2.8,1.2,-2.4
COc1ccc(C(=O)NC(CC(=O)O)c2cc([N+](=O)[O-])ccc2Cl)c(SC)c1 (configuration not stated),-11.0,9.3,-10.0,-8.0
CC(C)=CC(O)C/C(C)=C/COc1ccc2ccc(=O)oc2c1 (configuration not stated),5.8,/,/,/
Clc1cccc(Nc2nc(-c3ccncc3)nc3ccccc23)c1,-15.3,/,/,/
CC1(C)Cc2cccc(C(=O)Nc3ccc(F)cc3F)c2O1,14.6,/,/,/
CC1(c2cc(C(F)(F)F)n3nc(C(=O)O)cc3n2)CC1,15.2,-18.1,1.5,-7.5
COC(=O)c1c(C)[nH]c(C)c1C(=O)c1ccccc1Cc1ccccc1,-0.1,/,/,/
Cc1nc(NC(=O)c2ccccc2)sc1-c1csc(NCc2ccccc2)n1,8.9,38.1,-27.3,85.9*
CCOC(=O)c1c(NC(=O)CN2CCN(C(=O)c3ccco3)CC2)sc2c1CCCC2,86.2*,65.6*,-34.8,52.2*
COc1ccc(N2CCN(C(c3cc(OC)ccc3OC)c3nnnn3CC3CCCO3)CC2)cc1 (configuration not stated),-14.3,-10.2,3.6,-0.1
COc1cc(NC(=O)CN2CCCCC2C)c(C)cc1[N+](=O)[O-] (configuration not stated),10.2,-4.5,-6.8,69.3*
Cc1cc(Cl)ccc1NNC(=O)CCc1ccccc1,-4.9,/,/,/
CCOc1ccc(-n2cc(-c3ccccc3)c3c(=O)[nH]cnc32)cc1,32.9,29.4,-14.2,20.7
COCCNC(=O)C1CC(=O)N(c2ccc(OC)cc2)C1c1ccc(OC)cc1 (configuration not stated),22.7,-9.3,3.4,-13.1
SMILES,CHOP inh,WT yeast gro inh,Arbovirus anti,L major viab
CSc1ccccc1C(=O)C1CCCN(Cc2cnn(-c3ccccc3)c2)C1 (configuration not stated),22.3,21.7,-4.0,73.1*
CCOCCCNCc1ccc(OCc2ccccc2Cl)cc1,-30.9,53.0,-0.1,100.0*
Nc1nc2n(n1)C(c1cccc(Br)c1)CC(c1ccc(F)cc1)N2 (configuration not stated),8.2,-4.7,2.4,92.8*
CC(C)CCN(C)C1CCN(S(=O)(=O)c2ccc(F)cc2)CC1,1.3,18.5,-13.0,95.5*
O=[N+]([O-])c1cccc(-c2nnc3ccccn23)c1,-14.4,/,/,/
COC(=O)C1=C(C(=O)OC)[C@@H]2Nc3ccccc3[C@@]23C[C@@H](C(=O)OC)N(C(C)=O)C3=N1,-3.6,/,/,/
CCCCCn1c(=O)[nH]c2cc(C(=O)NCCCN3CCC(C)CC3)ccc2c1=O,21.2,13.1,-16.6,57.9*
O=C(CSc1cn(Cc2ccccc2)c2ccccc12)NCc1ccc(F)cc1,1.1,8.6,1.4,-6.3
N/C(=N\N=C\c1ccnc2ccccc12)SC1CC(=O)N(c2ccc(Br)cc2)C1=O (configuration not stated),52.5,18.8,-8.3,-8.6
O=C(c1cc(-c2ccco2)nn1-c1cccc(Cl)c1)N1CCCCC1,70.5*,-18.3,-3.0,15.5
COC(=O)/C(=C\c1ccc2c(c1)c1ccccc1n2C)NC(=O)c1ccccc1,18.8,18.5,-1.3,63.3*
Cc1cc(N2CCCCC2)nc(-c2ccc(Br)cc2)n1,38.8,65.9*,2.4,19.2
O=C(COC(=O)c1cc(-c2ccccc2)nc2ccccc12)NCC1CCCO1 (configuration not stated),24.2,18.8,-1.6,5.1
